Assay results from PubChem BioAssay (NCATS).
Results filed as inconclusive are left out. A number with no mark means an inactive call. Activity calls are given as the source filed them. Calls come from the whole dose curve. Bridge positions count the residues as written; N and C are the ends. Square brackets hold non-standard residues; d marks the D form. Peptide text beside a SMILES is read from it. * marks the point of attachment. Octanoyl(6-Me) = CCC(C)CCCCC(=O)*; Dab = NCC[CH](N)C(=O)O

assay: Cytotoxicity counterscreen for inhibitors of SARS-CoV-2 cell entry (AID 1645845); settings: cell viability (SARS-CoV-2 entry assay cells); series mostly up to 57.1 µM; activity change, negative = cytotoxicity: at the top concentration; note: nearly all actives have a fitted effect of over 50% in size
Excerpt: Assay Provider: Wei Zheng, Ph.D.
National Center for Advancing Translational Sciences, National Institute of Health, Rockville, MD.
SARS-CoV-2 spike protein, within the viral envelope, mediates viral attachment and infection of host cells. The SARS-CoV-2 spike protein specifically binds to the host receptor ACE2 (Angiotensin-converting enzyme 2). This interaction promotes endocytosis of the viral particle, additional events lead to viral-host cell membrane fusion and release of the viral contents, allowing viral replication.
While SARS-CoV-2 requires BSL-3 facilities for live virus work, pseudo-typed partices (PP) that incorporate SARS-CoV-2 spike proteins without replication elements could facilitate studies on viral entry mechanisms in a BSL-2 setting. This PP cell entry assay could also enable screening of small molecule compound libraries in BSL-2 setting to identify inhibitors of SARS-CoV-2 cell entry. To eliminate false positive compounds, ATP content cytotoxicity assay was screened in the same cell line.
SEQUENCE No. (e.g., 1, 2, 3, etc.); […] (e.g., Cells, Incubation, Reagent, etc.); VALUE and DESCRIPTION.
1. Cells. Seed 1500 HEK293-ACE2 cells (Expi293F with stable expression of human ACE2) in 2 uL/well media (DMEM, 10% FBS, 1x L-glutamine, 1x Pen/Strep, 1 ug/ml puromycin) in white 1536-well assay plates (Greiner #782073).
2. Incubation. Incubate at 37 C with 5% CO2 overnight (~16 h).
3. Compounds. Dispense 23 nL/well compounds in DMSO via pin transfer.
4. Incubation. Incubate for 1 h at 37C 5% CO2.
5. Reagent. Dispense 2 uL/well of media (DMEM, 10% FBS, 1x L-glutamine, 1x Pen/Strep, 1 ug/ml puromycin).
6. Incubation. Incubate at for 48h at 37C 5% CO2
7. Reagent. Dispense 4 uL/well of ATPLite 1step luminescence assay reagent (PerkinElmer #6016739).
8. Incubation. Incubate for 15 min at room temperature.
9. Detection. Read luminescence signal (Viewlux plate reader, PerkinElmer). Data was normalized with wells containing cells as 100%, and wells without cells (media only control) as 0%.
% is set by controls: 0 for no effect and ±100 for the full control effect; potency is the fitted concentration of half-maximal effect.

Structure (SMILES)	activity change, negative = cytotoxicity	outcome	Potency
O=C(NCC(=O)N1CC[C@H](NC2CCC(O)(c3ccc(-c4ncccn4)cn3)CC2)C1)c1cccc(C(F)(F)F)c1 (stereo not given in full)	-1.6%		
NC1CCCN(c2c(/C=C3\SC(=O)NC3=O)cccc2-c2ccccc2)C1 (stereo not given)		inactive	
COc1ccc(CNc2nc(N3CCC[C@H]3CO)ncc2C(=O)NCc2ncccn2)cc1Cl	-17.4%		
COc1cc2[nH]c(C)c(CCN3CCN(c4ccccc4)CC3)c2cc1OC		inactive	
CC=CC1=C(C(=O)O)N2C(=O)[C@@H](NC(=O)[C@H](N)c3ccc(O)cc3)[C@H]2SC1	1.38% [at 27.1 µM]		
CC(=O)OCC(=O)[C@@]1(O)CC[C@H]2[C@@H]3C[C@H](C)C4=CC(=O)C=C[C@]4(C)[C@H]3[C@@H](O)C[C@@]21C	-22.8%		
CCCCCCCCCCCCCCCCCC(=O)[O][Al]	0.759% [at 5.25 µM]		
COc1ccc(C[C@H](C)NC[C@@H](O)c2ccc(O)c(NC=O)c2)cc1	-16.9%		
CO/N=C(/C(=O)N[C@@H]1C(=O)N2C(C(=O)OC(C)OC(C)=O)=C(COC(N)=O)CS[C@H]12)c1ccco1 (stereo not given in full)	1.18%		
CC[C@H]1OC(=O)[C@H](C)[C@@H](O[C@H]2C[C@@](C)(OC)[C@@H](O)[C@H](C)O2)[C@H](C)[C@@H](O[C@@H]2O[C@H](C)C[C@H](N(C)C)[C@H]2O)[C@](C)(OC)C[C@@H](C)C(=O)[C@H](C)[C@@H](O)[C@]1(C)O	-0.796%		
CCOC(=O)COc1ccc2c(C)c(CCN(CC)CC)c(=O)oc2c1		inactive	
CCCC1C(=O)N2C(N(C)C)=Nc3ccc(C)cc3N2C1=O (stereo not given)		inactive [at 114 µM]	
Cc1oc(-c2ccccc2)nc1CCOc1ccc(CC2C(=O)NOC2=O)cc1 (stereo not given)		inactive	
CCC=CCC=CCC=CCCCCCCCC(=O)O		inactive	
C[C@H](Nc1nc(N[C@H](C)C(F)(F)F)nc(-c2cccc(Cl)n2)n1)C(F)(F)F		inactive	
Nc1ncnc2c1C(=O)N(c1ccc(C3CCC(CC(=O)O)CC3)cc1)CCO2 (stereo not given)		inactive	
CCC(=O)N1CCOc2c(cc(-c3cc(OC)cc(OC)c3)cc2C(=O)N[C@H]2CCCN(C)C2)C1		inactive	
C[C@]12C=CC(=O)C=C1CC[C@@H]1[C@@H]2[C@@H](O)C[C@@]2(C)[C@H]1CC[C@]2(O)C(=O)COC(=O)c1cccc(S(=O)(=O)O)c1		inactive	
CN[C@@H](C)C(=O)N[C@H](C(=O)N1CCC[C@H]1C(=O)Nc1snnc1-c1ccccc1)C1CCCCC1	-16%		
CCOc1ccc(Cc2cc([C@@H]3O[C@H](CO)[C@@H](O)[C@H](O)[C@H]3O)ccc2Cl)cc1			inactive

Structure (SMILES)	activity change, negative = cytotoxicity	outcome	Potency
COc1ccc(S(=O)(=O)N[C@@H](CNc2nc(C)nc(N3CCC(c4ccc5c(n4)NCCC5)CC3)c2C)C(=O)O)cc1	-1.5%		
CCC(C)CCCCC(=O)NC(CCN)C(=O)NC(C(=O)NC(CCN)C(=O)NC1CCNC(=O)C(C(C)O)NC(=O)C(CCN)NC(=O)C(CCN)NC(=O)C(CC(C)C)NC(=O)C(Cc2ccccc2)NC(=O)C(CCN)NC1=O)C(C)O (stereo not given) ({Octanoyl(6-Me)}-[Dab]T[Dab][Dab][Dab]FL[Dab][Dab]T; lactam 4-C; configuration not given here)		inactive [at 27.1 µM]	
O=C1Cc2cc(C(=O)NC3C[C@H]4CC[C@@H](C3)N4S(=O)(=O)CC3CCN(CCCC(F)(F)F)CC3)c(Cl)cc2N1 (stereo not given in full)		inactive	
C=C1C(=O)OC2/C=C(/C)CC/C=C(/C)CCC12 (stereo not given)	1.64%		
CN[C@H]1C(=O)N[C@@H]2Cc3ccc(cc3)Oc3cc4cc(c3O[C@@H]3O[C@H](C(=O)O)[C@@H](O)[C@H](O)[C@H]3NC(=O)CCCCCCCCC(C)C)Oc3ccc(cc3Cl)[C@@H](O)[C@@H]3NC(=O)[C@H](NC(=O)[C@@H]4NC(=O)[C@@H](NC2=O)c2cc(cc(O)c2Cl)Oc2cc1ccc2O)c1ccc(O)c(c1)-c1c(O[C@H]2O[C@H](CO)[C@@H](O)[C@H](O)[C@@H]2O)cc(O)cc1[C@@H](C(=O)NCCCN(C)C)NC3=O	-3.72% [at 27.1 µM]		
COc1cc2c(NC3CCN(C)CC3)nc(N3CCCN(C)CC3)nc2cc1OCCCN(C)C	3.4%		
CC(C)(C)C(=O)N1N=CC[C@H]1c1ccccc1	0.217%		
CCN(CC)CCNc1ccc(C)c2sc3ccccc3c(=O)c12			28.2 µM (active)
CC(=O)OCC(=O)[C@@]12OC3(CCCC3)O[C@@H]1C[C@H]1[C@@H]3CCC4=CC(=O)C=C[C@]4(C)[C@@]3(F)[C@@H](O)C[C@@]12C		inactive	
NC(CC1c2ccccc2Oc2ccccc21)(C(=O)O)C1CC1C(=O)O (stereo not given)		inactive	
CC1(C)S[C@H]2[C@H](NC(=O)[C@@H](N)c3ccc(O)cc3)C(=O)N2[C@H]1C(=O)O			inactive
CN(C)C=Nc1c(I)cc(I)c(CCC(=O)O)c1I		inactive	
CS(=O)(=O)n1cc2c(n1)CN([C@H]1CO[C@H](c3cc(F)ccc3F)[C@@H](N)C1)C2		inactive	
COCCOC(=O)N1CCN(S(=O)(=O)c2cc(F)c(Oc3ccc(Cl)cc3)c(F)c2)C(C(=O)NO)C1 (stereo not given)			31.6 µM (active)
CNS(=O)(=O)c1ccc2c(c1)/C(=C/c1[nH]c3c(c1CCCN1CCN(C)CC1)CCCC3)C(=O)N2		inactive	
CCCCCCCC(=O)N[C@H](CN1CCCC1)[C@H](O)c1ccc2c(c1)OCCO2	-18.6%		
CCc1ccc(N(CC(C)C)S(=O)(=O)c2ccc(OCC3CCOCC3)c(CO)c2)cc1	-29.2%		
C/C=C/C=C/C(=O)O		inactive	
C[C@H]1CNCCCN1S(=O)(=O)c1cccc2cncc(F)c12			inactive
CCCCCCCCCC(=O)OC1CC[C@H]2[C@@H]3CCC4=CC(=O)CC[C@@H]4[C@H]3CC[C@]12C (stereo not given in full)	1.52%		
